Usually inhibition stands for the relative decrease from the control value, in per cent.

Molecules are shown by their SMILES. Values joined by “and” are separate entries in the source; they are usually repeats but may differ in a detail not shown here. Equal entries are not always repeated. Out of some 330,000 compounds screened, about 1,900 (0.58%) were called active. Roughly 4% stayed inconclusive and do not appear here. Only a sample is shown. Measured potencies and affinities stand elsewhere. Values without a mark were called inactive. Cut-off read from the data, not from the text of the source: inconclusive = inhibition above about 70% without an active follow-up result; inactive = below that.

The values below come from PubChem BioAssay AID449762 (Southern Research Specialized Biocontainment Screening …, 2010).

The test in a line: M. tuberculosis growth inhibition, HTS (AID 449762).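 Note: bacterial growth assessed after seven days of incubation.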 The following applies: M. tuberculosis H37Rv growth inhibition, 7H9 media; at 25 µM; stronger effect = higher value.
As for `Cc1occc1C(=O)Nc1ccccc1C#N`, the inhibition was -1.21%. Turning to `CC(C)CCOC(=O)C1[C@H]2C(=O)N(Cc3cccs3)C[C@]23C=C[C@H]1O3` (stereo not given in full), the inhibition was 0.09%. In the case of `O=c1c2ccccc2ncn1-c1ccc([N+](=O)[O-])cc1[N+](=O)[O-]` it was 4.34%. In the case of `O=[N+]([O-])c1ccccc1-n1cnc2ccccc21`, the inhibition is 8.38%. With `COc1cc(C(=O)OCC(=O)NCc2ccccc2)cc(NC(=O)c2ccco2)c1OC` the figure was 6.91%. In the case of `C1=C(c2ccccc2)CCN(c2ncnc3nc[nH]c23)C1` it was 1.26%; in that of `COc1ccccc1-n1c(N)c(C(N)=O)sc1=S`, -2.51%. With `CC(=O)c1ccc(OC(=O)CCc2nc3ccccc3s2)cc1` the figure was -3.41%; with `COC(=O)N1CCN(c2ccc(Cl)c(Cl)c2)CC1`, -0.8%. As for `CCOC(=O)N1CCN(c2ccc(Cl)c(Cl)c2)CC1`, the inhibition is -2.84%. In the case of `N#CCCn1cc(C(=O)Nc2ccc(C(=O)O)cc2)c(-c2cc3ccccc3o2)n1` it was -8.4%; in that of `CC(C)C[C@H](CO)Nc1nc(Nc2cccc(Cl)c2)c2ncn(C(C)C)c2n1`, 62.4%. On to `CC(C)n1cnc2c(Nc3cccc(Cl)c3)nc(NCCCO)nc21`, for which the inhibition is 27%. With `CC(C)(C)n1nnnc1CN1CCSCC1` the figure was 1.25%; with `COC(=O)c1cc(NC2c3ncccc3C(=O)N2Cc2ccccc2)cc(C(=O)OC)c1` (stereo not given), 2.2%.

On to `CCOC(=O)c1nnn(-c2nonc2-c2ccccc2)c1C`, for which the inhibition was 7.53%. In the case of `CCOC(=O)c1sc2nc3n(c(=O)c2c1C)CCC3` it was -4.9%. As to `Cc1c(C(=O)O)sc2nc3n(c(=O)c12)CCC(C)CC3` (stereo not given), the inhibition was -4.08%.

As to `COc1ccc(-c2cc(NCc3ccccn3)n3ncnc3n2)cc1`, the inhibition was 65.8%. `COc1ccc(-c2cc(NCCc3ccncc3)n3ncnc3n2)cc1`: the inhibition was -2.4%. With `COc1ccc(NC(=O)Cn2c(=O)n(-c3ccc(OC)cc3OC)c(=O)c3c(C)c(C)sc32)cc1` the figure was -0.67%; with `CC(C)N(CC(N)=O)c1ccc(S(=O)(=O)N2CCCC2)cn1`, -5.77%. As to `NC(=O)C1CCN(C(=O)COc2ccc3ccc(=O)oc3c2)CC1`, the inhibition is -9.39%. With `CCOC(=O)C1=C(C)Nc2nc(SCC)nn2C1c1ccc(OC)cc1` (stereo not given) the figure was 5.22%; with `CCOC(=O)C1=C(C)Nc2nc(SC)nn2C1c1ccc(C(=O)OC)cc1` (stereo not given), -5.54%; with `O=C(NCc1ccccc1)c1nccnc1CO`, 0.4%. On to `CN(C)S(=O)(=O)c1ccc(C(=O)NCc2nnc(SCC(=O)c3ccccc3)o2)cc1`, for which the inhibition is -10.3%. With `COc1cc(O)c(C(CCN2CCCC(C)C2)c2cc(OC)c(OC)c(OC)c2)c(OC)c1` (stereo not given) the figure was -1.23%. With `O=C(Nc1ccc(-c2nc3ccccc3s2)cc1)c1cc(-n2cnnc2)ccc1Cl` the figure was -1.18%. With `Cc1ccc(-c2nc3ccccc3s2)cc1NC(=O)c1cc(-n2cnnc2)ccc1Cl`, the inhibition is 3.06%.

As to `Cc1cc(C)c(NC(=O)Cn2ncc3ccccc32)c(C)c1`, the inhibition was -0.59%. As to `COC(=O)c1ccc(OC(=O)c2cccs2)cc1`, the inhibition is 19.3%. In the case of `Cc1ccc(N2C(=O)C3CCCN3C2=S)c(C)c1` (stereo not given) it was 5.68%. In the case of `Nc1ncc([N+](=O)[O-])cc1S(=O)(=O)c1ccccc1` it was 2.55%. With `NS(=O)(=O)c1ccc(S(=O)(=O)c2ccccc2)nc1` the figure was 1.3%.

In the case of `C#CCNC(=O)C1=C[C@@H](C)C[C@@H](OCc2ccc(CO)cc2)O1`, the inhibition is 2.19%. With `COc1ccc(-c2cc3nc(-c4ccccc4)cc(N4CCC(O)CC4)n3n2)cc1` the figure was 8.92%. In the case of `COc1ccc(-c2cc(-n3c(C(F)(F)F)nc4ccccc43)n(CCC#N)n2)cc1` it was 5.23%; in that of `Cc1ccc(S(=O)(=O)Nc2c(C)n(C)n(-c3ccccc3)c2=O)cc1C(=O)NCc1ccccc1`, -5.64%; in that of `Cc1nc2ccc(N=NC3=C(O)CC(C)(C)CC3=O)cc2s1`, 1.45%. In the case of `COc1ccc(N=NC2=C(O)CC(C)(C)CC2=O)cc1` it was -3.64%. Consider `COc1ccc(CCN2CC(O)=C(c3nc(C)cs3)C2=N)cc1OC`, for which the inhibition was 7.01%.

For the compound `COc1cccc(OCc2cc(C(=O)NCCN3CCCCC3CO)no2)c1` (stereo not given), the inhibition is -19.8%. In the case of `Cc1ccc(NNc2c(C)nc3ccccc3nc2=O)cc1` it was 42.5%; in that of `Cc1ccc2nc(-c3ccccc3)c(-c3ccccc3)nc2c1`, 2.44%; in that of `O=C(Nc1ccc(S(=O)(=O)Nc2ncccn2)cc1)c1ccco1`, -1.81%. In the case of `COc1ccc(/C=C2\SC(=O)N(CCNC(=O)Cn3[nH]c(=O)c4ccccc4c3=O)C2=O)cc1` it was 1.03%; in that of `COc1ccc(C2SCC(=O)N2c2ccc(C)cc2)cc1` (stereo not given), -1.14%. With `COc1ccc(C2CC(c3cccs3)=NN2S(C)(=O)=O)cc1` (stereo not given) the figure was -0.06%. On to `O=C(O)C1CC(c2ccccc2)=Nc2ccccc2S1` (stereo not given), for which the inhibition was 13.4%.

On to `COc1ccc(O)c(C2=Nc3ccccc3N=C(c3cccs3)C2)c1`, for which the inhibition was -0.29%. With `CCC(=O)N1N=C(c2ccccc2)CC1c1ccc([N+](=O)[O-])cc1` (stereo not given) the figure was 2.69%. Take `O=C(Nc1ccccc1)N1CCC(O)(c2cccc(C(F)(F)F)c2)CC1`: the inhibition is 1.21%.

Take `CCN(CC)CCCN=C1N[C@@H](c2cccc(F)c2)C(C(=O)OC)=C(C)N1Cc1ccccc1`: the inhibition was -0.31%. In the case of `CC(C)C(NC(=O)OCc1ccccc1)C(=O)OCC(=O)NCc1ccco1` (stereo not given) it was 8.7%. With `Cc1ccc(C(=O)NNC(=O)c2cccc(C)c2)cc1` the figure was -4.89%; with `CCOc1ccc(S(=O)(=O)Nc2ncn[nH]2)cc1`, 1.15%; with `CCOC(=O)c1c(C)n(C)c2ccc(OC(=O)c3ccc([N+](=O)[O-])cc3)cc12`, 25.7%. With `COc1ccc2c(c1)c(C(C)=O)c(C)n2C` the figure was 4.3%; with `CC12CCC(=O)N1C(C(=O)N1CCN(c3ccc(C(F)(F)F)cc3[N+](=O)[O-])CC1)CS2` (stereo not given), 4.09%.

Take `CC1(c2nnc(-c3ccccc3)o2)CC(c2ccncc2)=NO1` (stereo not given): the inhibition is 10.1%. With `CC1(c2nnc(-c3ccccc3)o2)CC(c2ccccc2)=NO1` (stereo not given) the figure was 4.65%; with `Cc1nc(C)c(-c2csc(Nc3ccccn3)n2)s1`, 5.67%; with `O=S(=O)(c1cccc2cccnc12)N1CCN(c2ccccn2)CC1`, -2.85%. With `COc1ccc(S(=O)(=O)N2CCN(CC(=O)Nc3ccccc3OC)CC2)cc1` the figure was 5.95%; with `FC(F)Oc1ccc(NC(=S)Nn2cnnc2)cc1`, -3%. In the case of `COc1ccc(CNC(=O)C[C@H]2C(=O)N(c3ccccc3)C[C@@H]2Cc2ccccc2)cc1` it was 0.74%.

For the compound `CC1Cc2ccccc2N1C(=O)CSc1nc2ccccc2n1CC(=O)N1CCOCC1` (stereo not given), the inhibition was 7.22%. With `C=CCNC(=O)c1onc(CSc2ccc(OC)cc2)c1C(=O)O` the figure was 4.85%; with `C=CCNC(=O)c1onc(CSc2ccc(Cl)cc2)c1C(=O)NCC=C`, 27.7%. In the case of `CCN(CC)S(=O)(=O)c1ccc(N2CCCC2)c(NC(=O)C2=COCCO2)c1` it was -7.17%; in that of `Cn1c(CSCc2ccc(F)cc2)n[nH]c1=S`, -6.48%; in that of `COC(=O)CCN1CCC(c2cc(-c3cccc(C(F)(F)F)c3)n[nH]2)CC1`, 5.38%. With `FC(F)(F)c1cccc(-c2cc(C3CCNCC3)[nH]n2)c1` the figure was 6.36%; with `O=C(CC1C(=O)NCCN1Cc1ccc(F)cc1)NCCCn1cccn1` (stereo not given), -1%. With `O=S(=O)(NCCc1cn2ccccc2n1)c1ccc2c(c1)OCCO2`, the inhibition is -2.59%. In the case of `Cc1c(C(=O)NCc2ccc(S(N)(=O)=O)cc2)oc2ccc(Cl)cc12` it was -4.55%; in that of `COc1cc2nc(Nc3cccc(F)c3)nc(N)c2cc1OC`, 34.9%.

With `COc1cc2nc(N3CCN(C(=O)c4ccco4)CC3)nc(N)c2cc1OC`, the inhibition is -7.62% and 1.49%. In the case of `COc1cc2nc(N3CCNCC3)nc(N)c2cc1OC` it was -16.4%; in that of `COc1cc2nc(Nc3ccc(F)cc3)nc(N)c2cc1OC`, 23.2%. For the compound `CCn1c(O)c(N=Nc2cccc(S(=O)(=O)N3CCOCC3)c2)c(=O)n(CC)c1=S`, the inhibition was -2.11%. For `O=C(Nc1cccc(C(=O)N2CCCc3ccccc32)c1)c1ccccc1`, the inhibition was 6.88%. With `COc1ccccc1C(=O)NC(=O)Nc1c(C)cc(C)cc1C` the figure was 1.95%; with `COc1ccc(-c2nc(-c3ccncc3)no2)c(OC)c1`, 4.47%; with `COc1ccc(S(=O)(=O)N2CCC(c3cc(-c4cccc5ccccc45)n[nH]3)CC2)cc1`, 66.5%.

Regarding `COc1ccc(S(=O)(=O)Nc2c(F)cccc2F)cc1`, the inhibition is 6.44%. With `COc1cccc(NS(=O)(=O)c2nc3nc(C)cc(C)n3n2)c1` the figure was -2.88%; with `COc1ccc(CNS(=O)(=O)c2cc3c4c(c2)C(C)C(=O)N4CCC3)cc1` (stereo not given), -1.95%. In the case of `COc1ccc(CCC(=O)NCCS(=O)(=O)N2CCN(c3ccccc3F)CC2)cc1` it was 9.75%; in that of `CN1CCCN(C(=O)c2cccc(Br)c2)CC1`, -4.86%; in that of `c1ccc(-c2ccccn2)nc1`, 11.8%.

Turning to `CC(C)Nc1nc(-c2ccccn2)nc(-c2ccccc2)c1C#N`, the inhibition was -1.18%.

Consider `c1ccc(-c2nnc(-c3ccccn3)c(-c3ccccn3)n2)nc1`, for which the inhibition is 0.73%.

As for `c1ccc(-c2nc(-c3ccccn3)nc(-c3ccccn3)n2)nc1`, the inhibition was 14.8%.
